IL-1B inflam inh: blocks inflammasome-driven IL-1 beta release | THP-1 LPS/ATP IL-1B secretion, AlphaLISA, 16 h; active compounds read low | activity change, % at 57.5 µM | 360,000 compounds, 4.7% hits; in the data active = activity change below about -50%; inconclusive = mostly about -30% to -49%
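Secreted IL-1B measured by AlphaLISA bead assay after 16 h compound exposure of THP-1 cells; compounds (final up to 57.5 uM) added 1 h before LPS (250 ng/mL) and ATP (1.25 mM) stimulation; lower signal means less secretion.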
DT40 TDP1 CPT: DT40-hTDP1 cell growth loss with CPT; 420,000 compounds, 12% hits; chicken DT40 Tdp1-/-;hTDP1 cells + 20 nM CPT, ATP luminescence, 48 h; Potency, µM (highest dose often 46.2 µM), most hits filed as inhibitors; AID 686979; also: nearly all actives have a fitted effect of over 55% in size
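Cell growth measured by CellTiter-Glo luminescence after a minimum 48 h, 37 C compound exposure with 20 nM CPT in Tdp1-knockout DT40 cells stably expressing hTDP1, seeded 400/well; qHTS titration format.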
Gal4-VP16 FLuc: Gal4-VP16 reporter inhibition counter-screen; Potency, µM (series often up to 53.6 µM), usual class: inhibitors; AID 2546; Drosophila S2 Gal4-VP16 UAS-luciferase, luminescence, 20 h; 310,000 compounds, 3.5% hits;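 also: Gal4-VP16 expression switched on by copper sulfate through the metallothionein promoter; nearly all actives have a fitted effect of over 50% in size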
ELG1 repair inh: ELG1-dependent DNA repair inhibition; HEK293T ELG1-luciferase reporter, luminescence, 16 h; DNA damage induced by 5-fluorouridine; Potency, µM (series often up to 46.1 µM), most hits filed as inhibitors; 330,000 compounds, 2.3% hits; AID 504467; also: nearly all actives have a fitted effect of over 55% in size
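Step one: seed 2,000 cells per well. Step two: pin-transfer compound or DMSO alongside 5-fluorouridine. Step three: incubate 16 hr, 37 °C, 5% CO2. Step four: add ONE-Glo, wait 30 min, read luminescence.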
RORgamma inh: inhibitors of mouse ROR gamma transcriptional activity; Drosophila S2 Gal4-RORgamma UAS-luciferase reporter, 20 h; Potency, µM (highest dose often 53.6 µM), most hits filed as inhibitors; AID 2551; P51450; 310,000 compounds, 5.4% hits; also: nearly all actives have a fitted effect of over 60% in size
Target sequence (P51450 whole entry, looked up, the tested form may be a part): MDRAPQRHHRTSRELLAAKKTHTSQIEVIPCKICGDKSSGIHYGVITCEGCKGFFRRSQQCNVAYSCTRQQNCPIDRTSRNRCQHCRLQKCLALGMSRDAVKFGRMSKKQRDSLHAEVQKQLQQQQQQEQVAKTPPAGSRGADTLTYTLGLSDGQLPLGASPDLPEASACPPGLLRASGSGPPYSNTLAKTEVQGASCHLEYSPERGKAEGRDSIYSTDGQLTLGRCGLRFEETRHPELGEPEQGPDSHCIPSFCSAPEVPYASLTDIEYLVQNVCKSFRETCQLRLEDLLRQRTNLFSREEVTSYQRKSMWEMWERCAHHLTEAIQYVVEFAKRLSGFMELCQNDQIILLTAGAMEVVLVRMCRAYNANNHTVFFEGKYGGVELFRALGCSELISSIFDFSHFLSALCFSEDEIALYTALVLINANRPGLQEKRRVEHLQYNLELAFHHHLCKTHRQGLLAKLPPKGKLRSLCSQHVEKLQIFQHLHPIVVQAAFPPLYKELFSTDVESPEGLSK
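Using a luciferase readout, inhibitors were identified by reduced reporter activity in Drosophila cells coexpressing a copper-inducible Gal4–ROR gamma fusion and UAS-driven Photinus luciferase, incubated 20 hr after 700 uM copper sulfate.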
TDP1 cell noCPT: qHTS for Inhibitors of human tyrosyl-DNA phosphodiesterase 1 (TDP1): qHTS in cells in absence of CPT | DT40 Tdp1-/- hTDP1 cells, no CPT, ATP luminescence, 48 h | Potency, µM (series often up to 46.2 µM), most hits filed as inhibitors | 420,000 compounds, 15% hits | AID 686978, 2013; also: nearly all actives have a fitted effect of over 55% in size
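Readout: luminescence from CellTiter-Glo after 30 min in the dark at RT. Cells: DT40 Tdp1-/- with stable hTDP1, 400/well. Exposure: compounds alone, ≥48 hr, 37 °C.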
A number is an active result; . = inactive; ? = inconclusive; / = not tested or not shown; [ ] = remark or other dose. An excerpt weighted towards active compounds, which were near 21% of everything screened. Unless noted, calls follow the shape of the dose curve; as a rule, active = well fitted curve in the direction sought with a large enough effect; inconclusive = small, poorly fitted or top-dose-only effect, or another doubt; inactive = no such curve, though single readings can be large; an effect the other way counts as inactive or inconclusive.

SMILES | IL-1B inflam inh | DT40 TDP1 CPT | Gal4-VP16 FLuc | ELG1 repair inh | RORgamma inh | TDP1 cell noCPT
C=CC[C@@H](CC(=O)OC(C)(C)C)C(=O)OC[C@H]1CCCN1C(=O)[C@@H](CC=C)CC(=O)NCCO | . | . | / | . | / | .
CCCCSc1nnc2n(CCc3ccccc3)c(=O)c3c4c(sc3n12)COC(C)(C)C4 | . | 23µM | . | . | . | 23µM
O=C(CN1CCCC1)NCC12CC3CC(CC(C3)C1)C2 | . | . | . | ? | . | .
Cc1ccc(-c2cc(C(F)(F)F)nc(SCC(=O)c3cccc([N+](=O)[O-])c3)n2)cc1 | -53 | ? | . | 18µM | . | ?
CC(C(=O)Nc1ccccc1C(F)(F)F)n1nc(-c2ccccc2)c2c(c1=O)CCCC2 (stereo unspecified) | / | ? | / | / | / | 16µM
CC1(C)CC2CC(C)(CN2C(=S)Nc2ccccc2F)C1 (stereo unspecified) | . | 20.6µM | . | . | 3.98µM | 13µM
O=C(CN1CCN(C(=O)CCC(=O)N2CCC(c3ccccc3)=N2)CC1)Nc1ccc(F)cc1 | . | ? | / | ? | / | 23µM
COc1ccc(CNC(=O)c2ccc(Cn3c(=O)c4cccn4c4cccnc43)cc2)cc1OC | / | . | / | / | / | .
COc1ccc(S(=O)(=O)Oc2ccc3ccccc3c2)cc1 | . | 16µM | . | ? | . | 29µM
CCCn1c(=O)c(C(=O)NCc2ccccc2)c(O)c2ccccc21 | . | ? | . | . | . | ?
COC[C@H]1CCCN1[C@@H]1CS(=O)(=O)N[C@H]1COCc1ccccc1 | . | . | / | / | / | .
O=C(CSc1nnc(-c2cccs2)o1)Oc1ccccc1Cl | / | . | / | / | / | .
O=C(CSc1nnc(C2CC2)n1C1CC1)c1cccs1 | . | . | / | ? | / | .
CCC1CN(CCNC(=O)c2scc3c2OCCO3)Cc2cc(OC)ccc2O1 (stereo unspecified) | / | .[9.04 µM] | / | / | / | ?
O=C(O)CCC(=O)Nc1ccc(C(=O)OC2CCCCC2)cc1 | . | . | ? | ? | 18µM | .
CCCn1c(O)c(N=Nc2ccc3ccccc3n2)c2ccccc21 | . | ? | . | ? | . | ?
COc1ccc2oc3ccccc3c(=O)c2c1 | . | . | . | . | . | .
COc1ccc(C(=O)C2CCCN(C3Cc4ccccc4C3)C2)c(OC)c1 (stereo unspecified) | . | 21µM | . | ? | . | 10µM
CCC1(C2CCN(C(=O)c3ccc4ccccc4c3)CC2)NC(=O)N(CCc2scnc2C)C1=O (stereo unspecified) | / | .[9.04 µM] | / | / | / | .
COC(=O)c1ccc(-c2nc(CN3CCN(Cc4cccc(C)c4)CC3)c(C)o2)cc1 | . | ? | . | . | . | 23µM
Cc1cc(=O)oc2c(C)c(OCC(=O)N3CCN(c4ccc(F)cc4)CC3)ccc12 | . | 23µM | . | ? | . | 23µM
O=C(O)c1ccc(-n2c(-c3ccc(Br)cc3)n[nH]c2=S)cc1 | . | . | . | . | . | .
COc1ccc(OC)c(N/C(=N/c2nc(C)cc(C)n2)NC(C)=O)c1 | . | ? | . | . | . | 7.3µM
CCN(CC)CCN(C(=O)/C=C/c1cccs1)c1nc2ccc(F)cc2s1 | -78.3 | ? | . | . | . | ?
Cc1ccc(-n2[nH]c(C)c(C=NC34CN5CN(CN(C5)C3)C4)c2=O)cc1C | . | 9.2µM | . | / | . | 21µM
SMILES | IL-1B inflam inh | DT40 TDP1 CPT | Gal4-VP16 FLuc | ELG1 repair inh | RORgamma inh | TDP1 cell noCPT
CN1CCN(C(=O)C[C@@H]2C[C@H]3c4cc(NC(=O)c5cccnc5)ccc4O[C@H]3[C@H](CO)O2)CC1 | . | . | / | / | / | .
CCCCCCSc1nnc(-c2cnn(-c3ccccc3)c2-n2cccc2)n1C | . | ? | ? | . | . | 21µM
O=C(Nc1nnc(-c2ccc(Cl)cc2)o1)Nc1ccccc1F | . | . | . | . | . | .
COc1ccccc1NC(=O)C1=C(C)Nc2nc(CCCO)nn2C1c1cccc(O)c1 (stereo unspecified) | / | . | / | / | / | .
Cc1cc(NCCCN2CCOCC2)n2nc(C)c(-c3ccccc3)c2n1 | . | 16µM | . | . | . | 16µM
Cc1ccc(C)c(Nc2ccc(C(=O)NCCc3ccccc3)cn2)c1 | . | ? | . | . | ? | .
COc1ccc(Cl)cc1NC(=O)Cc1ccc(NC(=O)N2CCCCc3ccccc32)cc1 | / | 18.4µM | / | / | / | 20.6µM
Cc1cc(C)cc(NC(=O)c2ncn(-c3ccccc3)n2)c1 | / | . | / | / | / | ?
O=C(COc1ccccc1)NCc1nnc(SCC(=O)Nc2nccs2)n1-c1ccccc1 | . | . | . | . | . | .
Cc1nc2ccn(Cc3cccnc3)c(=O)c2cc1C(=O)N1CCN(c2ccccc2)CC1 | / | . | / | / | / | .
O=C1C=C(C2CCCCC2)C(=O)c2ccccc21 | . | 21µM | / | / | / | 15µM
COc1ccc(C(=O)Nc2ccc3c(c2)N(C2CCCC2)C(=O)c2ccccc2S3)cc1OC | / | 10µM | / | / | / | 5.2µM
C(=C\c1ccc2ccccc2n1)/c1ccccc1 | . | ? | . | ? | . | ?
CCN(CC(=O)Nc1ccccc1C(F)(F)F)C(=O)CCc1c(C)[nH]c(=O)c(C#N)c1C | . | . | . | ? | . | .
Oc1ccc(C2=NNC(=NCc3ccc4c(c3)OCO4)SC2)c(O)c1 | . | 3.7µM | ? | ? | 1.6µM | 4.6µM
COc1ccccc1NC(=O)CSc1oc(-c2cccs2)nc1S(=O)(=O)c1ccc(Br)cc1 | / | 23µM | / | / | / | ?
O=C(CSc1nnnn1C1CC2CCC1C2)Nc1ccnc2ccccc12 (stereo unspecified) | . | 0.16µM | 0.0022µM | ? | ? | 0.16µM
Cc1cccc(NC(=O)c2nc[nH]c2C(=O)Nc2cccc(C)c2)c1 | . | ? | 2.8µM | . | 1.4µM | 10µM
Nc1ccc(-c2ncc(-c3ccccc3)o2)cc1 | -59 | . | . | ? | . | ?
O=C(c1ccc(Br)cc1)N1CCN(c2ccccn2)CC1 | . | . | / | / | / | ?
c1ccc(Oc2nc(N3CCOCC3)nc(N3CCOCC3)n2)cc1 | . | ? | . | ? | . | .
CCCNC(=O)C1(C)CCCN(Cc2cccc3ccccc23)C1 (stereo unspecified) | . | ? | / | / | / | ?
CC(=O)Nc1c(O)n(C)c2ccccc12 | . | . | .[0.365 µM] | . | ? | .
CCCn1c(=N)n(CC(O)COc2cccc(C)c2)c2ccccc21 (stereo unspecified) | ? | 16.4µM | . | ? | . | 14.6µM

Screening results: PubChem BioAssay, National Center for Advancing Translational Sciences (NCATS)
